Reference: ChEMBL document CHEMBL4808148, “HDAC6 screening dataset using tau-based substrate in an enzymatic assay yields selective inhibitors and activators” (2021)
Several values for one entry are separate records, joined by “and”; a condition that tells them apart may be missing. Identical values can stand only once. About 150 (2.7%) of roughly 5,600 compounds showed an effect of 50% or more. The sample holds strong results, similar compounds and a random draw of the others, so the mix is not that of the screen.

target: T1, Protein deacetylase HDAC6 (Homo sapiens) (UniProt Q9UBN7); conditions: at 10 µM
T1 sequence (whole entry): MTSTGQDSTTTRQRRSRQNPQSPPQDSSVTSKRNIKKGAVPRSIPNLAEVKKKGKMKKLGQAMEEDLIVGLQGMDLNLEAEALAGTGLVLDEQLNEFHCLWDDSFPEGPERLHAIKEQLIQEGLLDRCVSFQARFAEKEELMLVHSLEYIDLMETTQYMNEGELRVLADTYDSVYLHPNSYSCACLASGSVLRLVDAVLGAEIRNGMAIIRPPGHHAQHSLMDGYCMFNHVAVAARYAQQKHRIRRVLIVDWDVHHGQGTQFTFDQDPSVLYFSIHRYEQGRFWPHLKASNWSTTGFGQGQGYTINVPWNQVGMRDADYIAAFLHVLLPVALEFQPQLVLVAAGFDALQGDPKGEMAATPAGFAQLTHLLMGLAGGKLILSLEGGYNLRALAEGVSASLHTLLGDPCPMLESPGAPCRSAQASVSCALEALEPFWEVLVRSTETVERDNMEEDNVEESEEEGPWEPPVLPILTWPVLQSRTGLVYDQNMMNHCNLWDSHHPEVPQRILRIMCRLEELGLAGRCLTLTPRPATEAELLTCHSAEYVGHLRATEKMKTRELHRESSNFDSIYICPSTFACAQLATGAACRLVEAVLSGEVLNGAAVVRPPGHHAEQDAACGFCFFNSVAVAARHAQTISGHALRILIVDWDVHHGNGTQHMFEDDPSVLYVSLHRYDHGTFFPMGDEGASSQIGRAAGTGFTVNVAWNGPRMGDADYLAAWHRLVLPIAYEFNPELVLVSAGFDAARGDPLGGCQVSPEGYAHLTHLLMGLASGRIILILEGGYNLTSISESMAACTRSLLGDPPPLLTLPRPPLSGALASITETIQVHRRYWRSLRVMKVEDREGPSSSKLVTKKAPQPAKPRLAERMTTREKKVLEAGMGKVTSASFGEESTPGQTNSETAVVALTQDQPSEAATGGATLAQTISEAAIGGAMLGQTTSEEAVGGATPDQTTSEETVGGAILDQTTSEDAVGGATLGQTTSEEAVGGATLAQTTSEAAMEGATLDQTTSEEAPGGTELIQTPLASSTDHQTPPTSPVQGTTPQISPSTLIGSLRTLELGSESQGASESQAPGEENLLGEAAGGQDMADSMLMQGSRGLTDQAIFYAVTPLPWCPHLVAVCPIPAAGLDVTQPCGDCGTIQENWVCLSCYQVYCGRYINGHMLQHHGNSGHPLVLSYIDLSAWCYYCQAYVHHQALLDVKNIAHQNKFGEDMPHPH

Row | Structure (SMILES) | inhibition
1 | NC(=O)c1cccnc1 | 9.25%
2 | CO/N=C1\C[C@@H](C(=O)NC[C@@H](O)c2ccccc2)N(C(=O)c2ccc(-c3ccccc3C)cc2)C1 | -5.99%
3 | Cc1ccccc1/N=N/c1ccc(/N=N/c2c(O)ccc3ccccc23)c(C)c1 | 0.88%
4 | COc1cc2c(NC3CCN(C)CC3)nc(N3CCCN(C)CC3)nc2cc1OCCOCCN(C)C | 4.62%
5 | Cc1nc(C#Cc2ccnc(Cl)c2)c(C)n1-c1ccc(F)cc1 | -3.13%
6 | CN(C)Cc1ccc(S(=O)(=O)n2ccc(/C=C/C(=O)NO)c2)cc1 | 97.8%
7 | COc1cccc(/C=N/C=N/c2cccc(OC)c2)c1 | 89.1%
8 | CNC(=O)c1c(C)oc2cc(Oc3ncnc4cc(OC)c(OC)cc34)ccc12 | 14.7%
9 | C=C1CC/C=C(\C)CC[C@@H]2[C@@H]1CC2(C)C | 2.39%
10 | COc1ccc(/C=C/C(=O)/C=C(O)/C=C/c2ccc(OC)c(OC)c2)cc1OC | 4.07%
11 | O=C(CCNNC(=O)c1ccncc1)NCc1ccccc1 | -3.21%
12 | O=C(O)CCn1c2c(c3ccccc31)C[C@H](NS(=O)(=O)c1ccc(F)cc1)CC2 | 0.51%
13 | COc1ccc(-c2cc(=O)c3c(O)cc(O)cc3o2)cc1O | 52.3%
14 | COc1ccc2[nH]c(C(=O)c3ccccc3)cc2c1 | 73.2%
15 | Cc1ccc(O)c(/N=N/c2ccccc2)n1 | 99.5%
16 | Cc1cc(CCCOc2c(C)cc(-c3noc(C(F)(F)F)n3)cc2C)on1 | -3.38%
17 | CCCCn1ccc(N2CCC(c3ccccc3)CC2)c(Cl)c1=O | 42.8%
18 | CS(=O)(=O)N1CCN(Cc2cc3nc(-c4cccc5[nH]ncc45)nc(N4CCOCC4)c3s2)CC1 | 3.78%
19 | O=S(=O)(O)c1ccc2[nH]c(-c3ccccc3)nc2c1 | 94.7%
20 | FC(F)(F)c1cccc(-c2noc(-c3cc(-c4ccccc4)c(C(F)(F)F)s3)n2)c1 | -4.64%
21 | O=C(Nc1ccncc1)c1cc([N+](=O)[O-])ccc1Cl | -9.26%
22 | CCn1c(=O)c(-c2ccc(Cl)cc2Cl)cc2cnc(Nc3ccc(N4CCNCC4)c(F)c3)nc21 | -3.08%
23 | O=c1c(O)c(-c2ccc(O)cc2)oc2cc(O)cc(O)c12 | 47.1%
24 | C/C(O)=C(\C#N)C(=O)Nc1ccc(C(F)(F)F)cc1 | 98.6%

Row | Structure (SMILES) | inhibition
25 | O=C(Nc1cccc2c(=O)cc(-c3nnn[nH]3)oc12)c1ccc(OCCCCc2ccccc2)cc1 | 2.83%
26 | O=c1c(-c2ccc(O)cc2)coc2c(C3OC(CO)C(O)C(O)C3O)c(O)ccc12 (stereo not given) | -5.66%
27 | NC(=O)CCCCn1ccc(/N=C(\N)NCC(F)(F)F)n1 | -7.78%
28 | Nc1ncccc1-c1nc2ccc(-c3ccccc3)nc2n1-c1ccc(C2(N)CCC2)cc1 | 0.11%
29 | O=C(/C=C/c1ccc(O)c(O)c1)c1ccc(O)cc1O | 99.2%
30 | CCCCNc1ncc(-c2ccc(CN3CCOCC3)cn2)c(N[C@H]2CC[C@H](O)CC2)n1 | -9.04%
31 | O=C(O)/C=C/c1ccc(O)c(O)c1 | -0.33%
32 | CCC(C(=O)O)c1ccc(CC(C)C)cc1 (stereo not given) | 5.56%
33 | CCN1C(C)(C)CC(Oc2ccc(C(=O)Nc3ccc(NC(=O)Nc4cc(C(C)(C)C)on4)cc3)nc2)CC1(C)C | 8.01%
34 | O=C(c1ccc(/C=C/c2n[nH]c3ccccc23)cc1)N1CCNCC1 | 98%
35 | CC(C)(CC(=O)N1CCCC1)NCC(=O)N1C[C@@H](F)C[C@H]1C#N | 1.6%
36 | N=C(N)NCCSSCCNC(=N)N | -3.98%
37 | OC[C@H]1O[C@@H](c2ccc(F)c(Cc3cc4ccccc4s3)c2)[C@H](O)[C@@H](O)[C@@H]1O | -2.47%
38 | O=C(O)[C@H]1O[C@H](Oc2cc3oc(-c4ccccc4)cc(=O)c3c(O)c2O)[C@H](O)[C@@H](O)[C@@H]1O | -2.69%
39 | O=C(CN1CCN(Cc2ccc3c(c2)OCO3)CC1)N1c2ccccc2Sc2ccccc21 | 4.21%
40 | C[C@]12CC[C@H](O)CC1=CCC1C2CC[C@]2(C)C(n3cnc4ccccc43)=CCC12 (stereo not given in full) | 10.9%
41 | CS(=O)(=O)N(Cc1ccco1)CC(O)Cn1c2ccccc2c2ccccc21 (stereo not given) | -5.79%
42 | O=C(Nc1ccc([N+](=O)[O-])cc1O)Nc1ccccc1Br | 61.6%
43 | CCCCCCCCCCCCCCCC[n+]1ccn(Cc2ccccc2)c1C | -2.57%
44 | O=c1oc2cc(O)ccc2s1 | -3.98%
45 | C/C(=N\NC(=O)C(NC(=O)c1ccccc1)c1n[nH]c(=O)c2ccccc12)c1cccc(Br)c1 (stereo not given) | 0.86%
46 | N#Cc1c[nH]c2c(C(=O)N3CCN(CCc4ccc(F)cc4)CC3)cccc12 | 4.22%
47 | O=C1C[C@@H](c2ccccc2)Oc2cc(O)cc(O)c21 | 4%
48 | Cc1cc(C)c(N(Cc2ccccc2)S(=O)(=O)c2ccc(OCCNC(=O)c3cc4ccccc4o3)cc2)c(C(=O)NO)c1 | -0.11%

Row | Structure (SMILES) | inhibition
49 | CCCCCCCCCCCCCCCC(=O)N[C@@H](CCC(=O)NCCCC[C@H](NC(=O)[C@H](C)NC(=O)[C@H](C)NC(=O)[C@H](CCC(N)=O)NC(=O)CNC(=O)[C@H](CCC(=O)O)NC(=O)[C@H](CC(C)C)NC(=O)[C@H](Cc1ccc(O)cc1)NC(=O)[C@H](CO)NC(=O)[C@H](CO)NC(=O)[C@@H](NC(=O)[C@H](CC(=O)O)NC(=O)[C@H](CO)NC(=O)[C@@H](NC(=O)[C@H](Cc1ccccc1)NC(=O)[C@@H](NC(=O)CNC(=O)[C@H](CCC(=O)O)NC(=O)[C@H](C)NC(=O)[C@@H](N)Cc1cnc[nH]1)[C@@H](C)O)[C@@H](C)O)C(C)C)C(=O)N[C@@H](CCC(=O)O)C(=O)N[C@@H](Cc1ccccc1)C(=O)N[C@H](C(=O)N[C@@H](C)C(=O)N[C@@H](Cc1c[nH]c2ccccc12)C(=O)N[C@@H](CC(C)C)C(=O)N[C@H](C(=O)N[C@@H](CCCNC(=N)N)C(=O)NCC(=O)N[C@@H](CCCNC(=N)N)C(=O)NCC(=O)O)C(C)C)[C@@H](C)CC)C(=O)O | -0.77%
50 | Cc1ccnc(NS(=O)(=O)c2ccc(N)cc2)n1 | -3.6%
51 | c1nc2c(NC3CCCCC3)nc(Nc3ccc(N4CCOCC4)cc3)nc2[nH]1 | -4.12%
52 | O=C(Nc1c(-c2cccs2)nc2ccccn12)c1ccc(Cl)cc1 | -6.19%
53 | COc1cc(Cc2cnc(N)nc2N)cc(OC)c1OC | -5.72%
54 | O=c1cc(-c2ccccc2)oc2cc(O)cc(O)c12 | 72.7%
55 | Fc1ccc(-c2nc(-c3c(F)cccc3F)[nH]c2-c2ccncc2)cc1 | -5.55%
56 | O=C(O)Cc1cc2ccccc2nc1C(=O)O | 6.45%
57 | Cc1[nH]c(/C=C2\C(=O)Nc3ccccc32)c(C)c1CCC(=O)O | 8.55%
58 | COC(=O)CC1CC(c2ccc(O)cc2)=NO1 (stereo not given) | 68.8%
59 | CC(C)C(=O)c1ccc(O)c(O)c1 | 0.03%
60 | O=C(O)CCc1c(C(=O)O)[nH]c2cc(Cl)cc(Cl)c12 | 4%
61 | COc1cccc(-c2cc(=O)c3ccccc3o2)c1N | 90%
62 | CC(C)NCC(O)COc1ccc(CC(N)=O)cc1 (stereo not given) | 8.69% and 11.7%
63 | Cc1ccc2c(c1)c1c(n2CCc2ccc(C)nc2)CCN(C)C1 | 0.41%
64 | CCCCc1ccc2[nH]c(NC(=O)OC)nc2c1 | 15.1%
65 | Cc1ncc(CO)c(/C=N/NC(=O)c2ccncc2)c1O | -0.7%
66 | Fc1ccc2c(CCNCc3cccc(OCC(F)(F)C(F)F)c3)c[nH]c2c1 | 4.2%
67 | CCN(CC)c1ccc(C(=C2C=CC(=[N+](CC)CC)C=C2)c2ccccc2)cc1 | 58.6%
68 | O=C(N/N=C/c1ccc(O)c(O)c1)c1cc2ccccc2cc1O | 32.8%
69 | O=C(/C=C/c1ccc(O)c(O)c1)O[C@H](Cc1ccc(O)c(O)c1)C(=O)O | 3.24%
70 | O=C(O)c1ccc2c(c1)nc(Nc1cccc(Cl)c1)c1ccncc12 | -4.86%
71 | O=C(NC1CCN(CCc2c[nH]c3ccccc23)CC1)c1ccccc1 | 22.6%
72 | CCOc1cccc(NC(=O)c2ccc(N3CCCC3)c(C(F)(F)F)c2)c1 | 0.15%

Row | Structure (SMILES) | inhibition
73 | O=C1NC(=O)/C(=C/c2ccc(-c3ccc(F)cc3O)o2)S1 | 87%
74 | COc1cc(C(=O)OCCCN2CCCN(CCCOC(=O)c3cc(OC)c(OC)c(OC)c3)CC2)cc(OC)c1OC | -3.62%
75 | CCCCOc1ccc(CC(=O)NO)cc1 | 75.5%
76 | NC(=O)c1ccc([N+](=O)[O-])cc1Cl | 3.17%
77 | Cc1cc(SCc2sc(-c3ccc(C(F)(F)F)cc3)nc2C)ccc1OCC(=O)O | 3.31%
78 | O=C(O)CN1CCN(CC(=O)O)CCN(CC(=O)O)CCN(CC(=O)O)CC1 | -2.86%
79 | Fc1ccc(-c2cncc(CN3CCN(c4cccc5c4OCCO5)CC3)c2)cc1 | 2%
80 | Nc1ncc2c(n1)CC(c1ccco1)CC2=O (stereo not given) | 10.6%
81 | CCOC(=O)COc1ccc2c(=O)cc(-c3ccccc3)oc2c1 | -3.12%
82 | O=C1c2ccccc2-n2c1nc1ccccc1c2=O | 68.6%
83 | COc1ccc(-n2c(SCc3nc(-c4ccc(C)cc4)no3)nnc2-c2ccncc2)cc1 | -7.03%
84 | Cn1ccc2cc(NC(=O)Nc3cccnc3)ccc21 | 39.6%
85 | O=C(CCCCCCC(=O)NO)NO | 96.5%
86 | COc1ccc2nc(NC(=O)Nc3ccccc3)sc2c1 | 58.2%
87 | CN1CCC(NC(=O)c2cc(-c3c(O)cc(O)cc3Oc3ccc([N+](=O)[O-])cc3)on2)CC1 | -7.8%
88 | O=C(NCc1ccc2c(c1)OCO2)c1c(Cl)cccc1Cl | 3.64%
89 | COc1cc2c(=O)c(-c3ccc(O)cc3)coc2cc1O | 96.6%
90 | CC[C@]1(O)C[C@@H]2CN(CCc3c([nH]c4ccccc34)[C@@](C(=O)OC)(c3cc4c(cc3OC)N(C)[C@H]3[C@@](O)(C(N)=O)[C@H](O)[C@]5(CC)C=CCN6CC[C@]43[C@@H]65)C2)C1 | -4.06%
91 | CC(C)(C)[C@H]1CC[C@H](CC2=C(O)C(=O)c3ccccc3C2=O)CC1 | 4.06%
92 | CC1(C)CCC(C)(C)c2cc(NC(=O)c3ccc(C(=O)O)cc3)ccc21 | -2.96%
93 | OC(CN1CCNCC1)Cn1c2ccc(Br)cc2c2cc(Br)ccc21 (stereo not given) | -4.75%
94 | O=C(NCCO)c1cc(C(=O)NCCO)cc(C(=O)NCCO)c1 | -2.63%
95 | COc1ccc(Cl)cc1C(=O)NCCc1ccc(C(=O)O)cc1 | -2.67%
